# D1 PAM – enhances dopamine response at the human D1 receptor. P21728. HEK293 TREx D1 cells, calcium flux, dopamine EC20 potentiation. potentiation, % at 10 µM. 360,000 compounds, 0.036% hits. AID 504651; in the data active means potentiation above about 30%
# Target sequence (P21728 whole entry, looked up): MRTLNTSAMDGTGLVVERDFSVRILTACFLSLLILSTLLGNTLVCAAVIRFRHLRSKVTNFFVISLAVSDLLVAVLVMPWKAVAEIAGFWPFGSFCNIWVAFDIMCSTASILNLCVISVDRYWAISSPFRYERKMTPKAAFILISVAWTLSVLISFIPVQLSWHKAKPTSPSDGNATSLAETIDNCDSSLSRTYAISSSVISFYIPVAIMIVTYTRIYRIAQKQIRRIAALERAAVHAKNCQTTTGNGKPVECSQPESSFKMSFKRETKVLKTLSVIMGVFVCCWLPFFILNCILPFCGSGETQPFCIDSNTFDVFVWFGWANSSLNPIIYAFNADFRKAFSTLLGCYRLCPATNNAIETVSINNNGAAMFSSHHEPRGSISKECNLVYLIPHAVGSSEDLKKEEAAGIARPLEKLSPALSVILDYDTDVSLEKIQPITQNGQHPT
# D1 agonist – human D1 receptor agonism. P21728. HEK293 T-REx D1 cells, calcium flux, agonist mode. activation, % at 2 µM. 360,000 compounds, 1% hits. AID 504660
#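 Agonism was scored from calcium flux recorded over 180 s (1 read/s) after pintool compound addition, following a 10-cycle baseline. Cells were inducible force-coupled HEK293 TREx D1, plated overnight at 30 C and loaded with no-wash calcium dye.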
# TRHR enhancer – TRH receptor (human) allosteric enhancement. P34981. enhancement, % at 2 µM. TRHR cells, fluo-8 calcium fluorescence, EC20 TRH enhancement. 360,000 compounds, 0.66% hits; in the data active means enhancement above about 30%
#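 TRHR-expressing cells loaded with fluo-8 calcium dye were read kinetically (ex 480/em 530) during compound addition, then stimulated with an EC20 of TRH (10 nM final). Enhancement of the Gq-mediated intracellular calcium response was scored.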
# D1 antag – human D1 dopamine receptor antagonism; P21728; HEK293 TREx D1 cells, calcium flux, dopamine EC80; active compounds read low; activity change, negative = inhibition, % at 10 µM; 360,000 compounds, 3.2% hits; AID 504652; in the data active means activity change below about -30%
#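 Kinetic fluorescence of a calcium dye serves as the read-out. D1-expressing Hek293 Trex cells, induced overnight at 30 C, are exposed to compound for 180 s before an EC80 dopamine addition, then read 180 s further.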
# TRHR agonist – agonists of human TRH receptor. TRHR cells, calcium flux fluo-8, FDSS agonist mode. AID 493084. 360,000 compounds, 0.18% hits. activation, % at 2 µM. P34981
#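 Agonist-mode FDSS calcium read (Ex 480/Em 530, 1 s cycles) in 1536-well TRHR cells with fluo-8 dye, after 10-cycle baseline and 23 nL compound addition; TRH at EC20 (10 nM final) added afterwards for the enhancer phase.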
# A number is an active result; . = inactive; / = not tested or not shown; ! = not active in a repeat. Only some compounds are listed: those with a hit (about 4.6% of all), similar ones and a draw of the others. Unless noted, no stated cut-off is given here; in the data, active means activation above about 30%; inactive means the rest.
SMILES,D1 PAM,D1 agonist,TRHR enhancer,D1 antag,TRHR agonist
Cc1ccc(NC(=O)N2CCc3c([nH]c4ccccc34)C2c2ccccc2F)c(Cl)c1 (configuration not stated),.,.,.,.,.
O=C(CSc1nc2nc3c(cc2c(=O)n1-c1ccccc1)CCCC3)Nc1ccccc1,.,.,.,.,.
O=C(Cc1c[nH]c2ccccc12)N1CCN(S(=O)(=O)c2ccc(Cl)cc2)CC1,.,.,.,-36.2,.
Cc1ccc(-n2c(=O)[nH]c3sc4c(c3c2=O)CCNC4)cc1C,.,.,.,.,.
N#CCCN(C(=O)COC(=O)c1ccc(CNS(=O)(=O)c2ccc(F)c(Cl)c2)cc1)c1ccc(F)cc1,.,.,.,-33,.
O=C(Nc1ccc([N+](=O)[O-])cc1)Nc1ccc(OC(F)F)c(Cl)c1,.,.,.,-49,.
Cc1cccc2cc3c(N)c(C(=O)Nc4ccc(N5CCOCC5)cc4)sc3nc12,.,.,.,.,.
CCN1C(=O)C(CC(=O)Nc2ccc(OC)cc2)N(CCc2ccc(OC)cc2)C1=S (configuration not stated),.,.,.,-33,.
O=C(Nc1nnc(-c2ccncc2)o1)C1CCCCC1,.,.,.,.,.
CCCCC1=CC2=C(c3ccco3)C(=O)C(C)(OC(=O)c3ccc(OC)cc3)C(=O)C2=CN1C1CCCCC1 (configuration not stated),.,.,.,.,.
CCOC(=O)N1CCN(C(=O)COc2cccc3c2CCN(Cc2ccccc2F)C3=O)CC1,.,.,.,-31,.
CC(=O)Nc1ccc(S(=O)(=O)N2CCc3ccccc3C2)cc1,.,.,.,-34,.
CCCOc1ccc(OCCCCNC(C)CC)cc1 (configuration not stated),.,.,.,-54,.
O=C(CSc1nc(O)c(Cc2ccccc2)c(=O)[nH]1)Nc1ccccc1,.,.,.,.,.
Oc1ccccc1-c1nc(NC2CCCC2)c2ccccc2n1,.,.,31,.,.
CCC(C)(C)c1ccc(OCCCC[n+]2ccccc2)c(C(C)(C)CC)c1,.,166,.,.,.
Cc1ccc(S(=O)(=O)N(C)C)cc1NC(=O)COC(=O)CC1CCCC1,.,.,.,.,.
Cc1cccc(/C=C2\Sc3ccc(C(=O)N4CCOCC4)cc3N(C)C2=O)c1,.,.,.,.,.
CCC(=O)NNC(=S)NC(=O)c1ccc(C)cc1,.,.,.,.,.
CCOC(=O)C1=C(COC(=O)c2cc(OC)c(OC)cc2[N+](=O)[O-])NC(=O)NC1C (configuration not stated),.,.,.,.,.
CC1CCCCC1NC(=O)c1ccc(NS(=O)(=O)c2ccc3[nH]c(=O)[nH]c3c2)cc1 (configuration not stated),.,.,.,.,.
COc1ccc(C(=O)c2sc(Nc3ccccc3)nc2N)cc1,.,.,.,.,.
N#C/C(=C(/O)c1ccc(F)cc1)c1nc2ccccc2s1,.,.,.,.,.
O=C(c1ccc(Br)cc1)N1CCN(Cc2ccccc2)CC1,.,.,.,-57.0,.
CCOC(=O)c1ccc(NC(=O)Cn2nc(C)c3nn(-c4ccc(Cl)cc4)c(C)c3c2=O)cc1,.,.,34,.,.
SMILES,D1 PAM,D1 agonist,TRHR enhancer,D1 antag,TRHR agonist
Cc1ccc(C23CC4CC(CC(CN)(C4)C2)C3)cc1,.,42,.,.,.
Cc1cc(C)n(-c2nc3ccccc3nc2N2CCCC2)n1,.,.,.,.,.
Cc1ccc(NC(=O)CCCn2c(=O)c3cccn3c3ccccc32)c(Cl)c1,.,.,.,.,.
CC(=O)N1c2ccccc2CC1C(=O)N1CCN(c2cc(Cl)ccc2C)CC1 (configuration not stated),.,.,.,.,.
COc1ccccc1CNC(=O)c1cnn2c(C)c(Cc3ccc(F)cc3)c(C)nc12,.,.,.,.,.
FC(F)C(F)(F)c1cc(-c2ccccc2)n[nH]1,.,43,.,.,.
CCOC(=O)C1=C(C)Nc2ccccc2N=C1NC(=O)Cc1ccc(OC)cc1,.,.,.,-81,.
CSc1ccc(CN2CCN(C3CCCC3)C(CCO)C2)cc1 (configuration not stated),.,.,.,.,.
CCC(C)Nc1nc2c(c(=O)n(C)c(=O)n2C)n1Cc1ccc(F)cc1 (configuration not stated),.,.,.,-85,.
CC1CC(=O)Nc2ccccc2S1(=O)=O (configuration not stated),.,.,.,-32.2,.
C#CCOCCOCCOCCNc1nc(N2CCN(C(=O)CCCCCCCCCCNC(=O)[C@H]([C@@H](C)CC)n3cc(CCCCCN)nn3)CC2)nc(N2CCN(C(=O)CCCCCCCCCCNC(=O)[C@H](CO)n3cc(CCCCCN)nn3)CC2)n1,.,50,.,.,.
O=C(Nc1ccc(F)cc1)N1CCN(CCc2ccccc2)CC1,.,.,.,/,.
Fc1ccccc1-c1nnc2ccc3ccccc3n12,.,.,36,.,.
O=C(Nc1cccnc1)c1ccccc1Oc1ccccc1,.,.,.,.,.
COc1cc(OC)cc(C(=O)N/N=C2/SCC(=O)N2Cc2ccco2)c1,.,.,.,.,.
CC(=O)Nc1ccc(NC(=O)c2ccccc2C)cc1,.,.,.,.,.
CN(C)CCNC(=O)COc1ccc(C23CC4CC(CC(C4)C2)C3)cc1,.,32.6,.,.,.
COc1cc(OC)c(C2Nc3c(C)cccc3-c3cc(C)nn32)cc1OC (configuration not stated),.,.,31,.,.
COc1ccc(-c2noc(N3CCC(C(=O)N4CCN(c5ccccc5OC)CC4)CC3)n2)cc1,.,.,.,-56.1,.
CC(=O)c1cccc(OCC(O)CNCC2COc3ccccc3O2)c1 (configuration not stated),.,45,.,-48,.
O=C1C(=O)c2c(C(=O)c3ccccc3)coc2-c2ccccc21,.,.,.,-57.1,.
Cc1cc(C)nc(-n2nc(C)c3c2N(Cc2ccccc2F)C(=O)CC3c2ccc(Cl)cc2)n1 (configuration not stated),.,.,.,.,.
COc1ccc(CNC(=O)c2ccc(S(=O)(=O)N3CCOCC3)cc2)cc1,.,.,.,.,.
Oc1ccccc1Nc1nc2ccccc2n2nnnc12,.,42,.,.,.
Cc1ccccc1NC(=O)CCn1nc(-c2ccc(Cl)cc2)c2ccccc2c1=O,.,.,37.1,.,.
O=c1c(O)c(-c2cccs2)oc2ccc(Cl)cc12,.,385,77,.,168
Cc1ccc(OCCSc2nc3ccccc3n2CC(=O)N2CCCCC2)c(C)c1,.,.,.,-44,.
CNC[C@H](O)c1ccc(O)c(O)c1,.,.,.,.,.
CCOC(=O)CC(NC(=O)Cn1nnc(-c2ccccc2C)n1)c1ccc(OC)cc1 (configuration not stated),.,31!,.,.,.

# Screens deposited in PubChem by National Center for Advancing Translational Sciences (NCATS).
